Earlier results on 18 compounds are cited in PubChem BioAssay AID977611.

One may read the Kd as the constant that tells how readily two partners part at equilibrium.

The whole screen tested about 3,900 compounds, of which about 3,900 (100%) were called active. The limit is not given here; nearly all actives have Kd up to about 4200 µM. So high a share suggests a set chosen from earlier hits. The list shows a part of the results. Starred links: 1 amine or outer side, 2 acyl side, 3 side chain; linkers in the order of their positions; H or OH if unused. *1 amine or outer side, *2 acyl side, *3 side chain or, on linkers, in order; H or OH if unused. Where a SMILES comes first, the peptide text is derived from it. Non-standard residues stand in square brackets, D forms with d. Square brackets hold non-standard residues; d marks the D form. Residues, ends and D or L forms follow the SMILES beside them. Peptide text beside a SMILES is read from it. [ ]: non-standard residue; d: D form. The star is where a group is joined. X1 = O=C([C@@H]1CC[C@H](O)N1[*:1])[*:2]; Orn(CH(NH2)2) = NC(N)NCCC[C@H](N)C(=O)O; Lys(Me2) = CN(C)CCCC[C@H](N)C(=O)O; Lys(Me) = CNCCCC[C@H](N)C(=O)O; Butyryl = CCCC(=O)*

This data set can be described thus: PubChem AID 977611. The following applies: PDB protein-ligand complexes, literature Kd.

Consider `CCCC(=O)NCCCC[C@H](NC(=O)[C@]1([C@@H](C)O)N[C@@](O)([C@@H](N)CCCN=C(N)N)O1)C(=O)N[C@@H](CCC(N)=O)C(=O)N[C@H](C(=O)N[C@@H](C)C(=O)N[C@@H](CCCN=C(N)N)C(=O)O)[C@@H](C)O` (H-[X1]K(Butyryl)QTAR-OH), for which the dissociation constant (Kd) (protein: NAD-DEPENDENT PROTEIN DEACETYLASE SIRTUIN-3, MITOCHONDRIAL Sirt3, PDB entry 4v1c) was 25.1 µM (active).

For `C[C@H](N)C(=O)N[C@@H](CCCN=C(N)N)C(=O)N[C@H](C(=O)N[C@@H](CCCCN)C(=O)N[C@@H](CCC(N)=O)C(=O)N[C@H](C(=O)N[C@@H](C)C(=O)N[C@@H](CCCN=C(N)N)C(=O)N[C@@H](CCCCN)C(=O)N[C@@H](CO)C(=O)N[C@H](C(=O)NCC(=O)O)[C@@H](C)O)[C@@H](C)O)[C@@H](C)O`, the Kd (protein: histone acetyltransferase Hat1p/Hat2p/H4 peptide complex, PDB entry 4psx) was 0.34 µM (active).

As for H-GCARSEG-OH, the Kd (protein: WD repeat-containing protein 5, WDR5, PDB entry 4es0) was 0.103 µM (active).

For H-TKQTARK(Ac)S-NH2, the Kd (protein: Protein AF-9 AF9 YEATS, PDB entry 4tmp) was 3.7 µM (active).

Turning to `C[C@H](N)C(=O)N[C@@H](C)C(=O)N[C@@H](C)C(=O)N[C@@H](C)C(=O)N[C@@H](C)C(=O)N[C@@H](C)C(=O)N[C@@H](C)C(=O)N[C@@H](C)C(=O)N[C@@H](C)C(=O)N[C@@H](C)C(=O)O`, the Kd (protein: Transportin 1 (Trn1), PDB entry 2z5o) was 1 µM (active).

On to `C[C@H](N)C(=O)N[C@@H](CCCN=C(N)N)C(=O)N[C@H](C(=O)N[C@@H](CCCCN)C(=O)N[C@@H](CCC(N)=O)C(=O)N[C@H](C(=O)N[C@@H](C)C(=O)N[C@@H](CCCN=C(N)N)C(=O)N[C@@H](CCCCN)C(=O)N[C@@H](CO)C(=O)O)[C@@H](C)O)[C@@H](C)O`, for which the Kd (protein: DNA (cytosine-5)-methyltransferase 3A DNMT3A-DNMT3L, PDB entry 4u7t) is 2.14 µM (active).

For the compound H-ARTAA-OH, for the setting “protein: WD repeat-containing protein 5 WDR5, PDB entry 4o45”, the Kd is 70 µM (active).

Take `CNCCCC[C@H](NC(=O)[C@H](CCCNC(N)N)NC(=O)[C@H](C)NC(=O)[C@@H](NC(=O)[C@H](CCC(N)=O)NC(=O)[C@H](CCCCNC)NC(=O)[C@@H](N)[C@@H](C)O)[C@@H](C)O)C(=O)N[C@@H](CO)C(=O)N[C@H](C(=O)O)[C@@H](C)O` (H-T[Lys(Me)]QTA[Orn(CH(NH2)2)][Lys(Me)]ST-OH): the Kd (protein: SAWADEE HOMEODOMAIN HOMOLOG 1, PDB entry 4iuv) is 1.9 µM (active).

As to `CNCCCC[C@H](NC(=O)[C@H](CCCNC(N)N)NC(=O)[C@H](C)NC(=O)[C@@H](NC(=O)[C@H](CCC(N)=O)NC(=O)[C@H](CCCCN)NC(=O)[C@@H](N)[C@@H](C)O)[C@@H](C)O)C(=O)N[C@@H](CO)C(=O)O` (H-TKQTA[Orn(CH(NH2)2)][Lys(Me)]S-OH), under “protein: SAWADEE HOMEODOMAIN HOMOLOG 1, PDB entry 4iuu”, the Kd is 2.22 µM (active).

Regarding `C[C@H](NC(=O)[C@@H](NC(=O)[C@H](CCC(N)=O)NC(=O)[C@H](CCCCN)NC(=O)[C@@H](N)[C@@H](C)O)[C@@H](C)O)C(=O)N[C@@H](CCCNC(N)N)C(=O)N[C@@H](CCCCN(C)C)C(=O)N[C@@H](CO)C(=O)O` (H-TKQTA[Orn(CH(NH2)2)][Lys(Me2)]S-OH), where the note is “protein: SAWADEE HOMEODOMAIN HOMOLOG 1, PDB entry 4iut”, the Kd is 1.9 µM (active).

Consider `CC(C)C[C@H](NC(=O)[C@H](CCCNC(N)N)NC(=O)[C@@H](NC(=O)[C@H](CC(=O)O)NC(=O)[C@@H](N)CCC(N)=O)[C@@H](C)O)C(=O)O` (HELM PEPTIDE1{Q.D.T.[NC(N)NCCC[C@H](N[*:1])C(=O)[*:2]].L}$$$$V2.0), for which the Kd runs as follows: (protein: Na(+)/H(+) exchange regulatory cofactor NHE-RF1, PDB entry 2m0u) 0.365 µM (active); (protein: Na(+)/H(+) exchange regulatory cofactor NHE-RF1, PDB entry 2m0v) 1.08 µM (active).

`CC(C)C[C@H](NC(=O)[C@H](C)NC(=O)[C@H](CC(=O)O)NC(=O)[C@H](CC(C)C)NC(=O)[C@@H](N)CC(=O)O)C(=O)N[C@@H](CC(C)C)C(=O)N[C@@H](C)C(=O)N[C@@H](CC(=O)O)C(=O)N[C@@H](CC(C)C)C(=O)N[C@@H](CCC(=O)O)C(=O)O` (H-DLDALLADLE-OH): the Kd (protein: Alpha-parvin, PDB entry 2k2r) is 1300 µM (active).

Consider `CC(C)[C@H](NC(=O)[C@H](CCC(N)=O)NC(=O)[C@@H](NC(=O)[C@H](CCC(=O)O)NC(=O)[C@H](CCCNC(N)N)NC(=O)[C@H](CCCNC(N)N)NC(=O)[C@@H](NC(=O)[C@H](CCCNC(N)N)NC(=O)[C@H](CO)NC(=O)[C@H](CO)NC(=O)[C@@H](N)CCCNC(N)N)[C@@H](C)O)[C@@H](C)O)C(=O)O` (H-[Orn(CH(NH2)2)]SS[Orn(CH(NH2)2)]T[Orn(CH(NH2)2)][Orn(CH(NH2)2)]ETQV-OH), for which the Kd (protein: second PDZ domain of MAGI-1 (Membrane-associated guanylate kinase), PDB entry 2kpl) is 0.23 µM (active).

On to `CSCC[C@H](NC(=O)[C@H](CC(C)C)NC(=O)[C@H](C)NC(=O)[C@H](CC(=O)O)NC(=O)[C@H](CC(C)C)NC(=O)[C@H](C)NC(=O)[C@H](C)NC(=O)[C@@H](NC(=O)[C@H](C)NC(=O)[C@H](C)N)[C@@H](C)O)C(=O)N[C@@H](C)C(=O)N[C@@H](CO)C(=O)N[C@@H](CC(C)C)C(=O)O` (H-AATAALDALMASL-OH), for which, where the note is “protein: Protein-tyrosine kinase 2-beta, Pyk2 FAT domain, PDB entry 3u3f”, the Kd was 8 µM (active).

In the case of `CSCC[C@H](NC(=O)[C@H](CC(C)C)NC(=O)[C@H](CCC(=O)O)NC(=O)[C@H](CC(=O)O)NC(=O)[C@H](CC(C)C)NC(=O)[C@H](CCC(=O)O)NC(=O)[C@H](CCCNC(N)N)NC(=O)[C@@H](N)[C@@H](C)O)C(=O)N[C@@H](C)C(=O)N[C@@H](CO)C(=O)N[C@@H](CC(C)C)C(=O)N[C@@H](CO)C(=O)O` (H-T[Orn(CH(NH2)2)]ELDELMASLS-OH), the Kd by setting is: (protein: Focal Adhesion Targeting Domain(FAT), PDB entry 1ow6) 4 µM (active); (protein: Focal Adhesion Targeting Domain(FAT), PDB entry 1ow7) 4 µM (active).

In the case of `CC(C)C[C@H](NC(=O)[C@H](C)NC(=O)[C@H](C)NC(=O)[C@H](CC(C)C)NC(=O)[C@H](CCCNC(N)N)NC(=O)[C@H](CCCNC(N)N)NC(=O)[C@H](CO)NC(=O)[C@H](CC(C)C)NC(=O)[C@H](CCC(N)=O)NC(=O)[C@H](CC(=O)O)NC(=O)[C@@H](N)CCC(=O)O)C(=O)N[C@@H](CCCNC(N)N)C(=O)N[C@@H](CC(N)=O)C(=O)O` (H-EDQLS[Orn(CH(NH2)2)][Orn(CH(NH2)2)]LAAL[Orn(CH(NH2)2)]N-OH), under “protein: Vacuolar protein sorting-associating protein 4A, PDB entry 2jq9”, the Kd is 33.4 µM (active).

For `CC(C)[C@H](NC(=O)[C@H](CCC(N)=O)NC(=O)[C@@H](NC(=O)[C@H](CCC(=O)O)NC(=O)[C@H](CC(N)=O)NC(=O)[C@H](CCCNC(N)N)NC(=O)[C@H](CCC(N)=O)NC(=O)[C@H](CCCNC(N)N)NC(=O)[C@@H](NC(=O)[C@H](CCCNC(N)N)NC(=O)[C@@H]1CC[C@H](O)N1)[C@@H](C)O)[C@@H](C)O)C(=O)O` (H-[X1][Orn(CH(NH2)2)]T[Orn(CH(NH2)2)]Q[Orn(CH(NH2)2)]NETQV-OH), the Kd (protein: Disks large homolog 1, PDB entry 2m3m) is 9.63 µM (active).

Turning to `CC(C)C[C@H](NC(=O)[C@H](CCC(=O)O)NC(=O)[C@H](CC(C)C)NC(=O)[C@H](CC(C)C)NC(=O)[C@H](CC(C)C)NC(=O)[C@H](CCCNC(N)N)NC(=O)[C@H](CC(=O)O)NC(=O)[C@H](CC(C)C)NC(=O)[C@H](CCC(=O)O)NC(=O)[C@H](CO)NC(=O)[C@@H](N)CC(C)C)C(=O)N[C@@H](CC(N)=O)C(=O)O` (H-LSELD[Orn(CH(NH2)2)]LLLELN-OH), the Kd (protein: Focal Adhesion Targeting Domain(FAT), PDB entry 1ow8) is 4 µM (active).
